From PubChem BioAssay (NCI)
Compounds without any hit were thinned out: in the full panel of roughly 79,000, 15% have a hit. A number with no mark means an inactive call. Calls of active or inactive are those of the source. Cut-off read from the data, not from the text of the source: active = growth inhibition above about 70%; inactive = the rest.

Experiment: NCI Yeast Anticancer Drug Screen. Data for the cln2 rad14 strain (AID 165);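 note: 0% = growth equal to vehicle treated cultures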
Details: S. cerevisiae cln2 rad14 strain, at 50.0 µM, active compounds read high
Summary of the method: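 Yeast carrying cln2 and rad14 alterations (cell cycle control and DNA damage repair) were exposed to compounds. Growth inhibition was measured against vehicle-treated controls.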

Row | SMILES | growth inhibition
1 | Cc1cc(NCCCCCCCNc2cc(C)nc3cc(N)ccc23)c2ccc(N)cc2n1 | 82% (active)
2 | C[C@]12CC[C@H]3[C@@H](CCC4=CC(=O)CC[C@@]43C)[C@@H]1CC[C@@H]2C(=O)C=O | 39%
3 | COc1cc2c[n+](C)c3c4cc(OC)c(OCc5ccccc5)cc4c(OCc4ccccc4)cc3c2cc1OC | 96.6% (active)
4 | Nc1ncnc2c1c(-c1ccc(Cl)cc1)cn2-c1ccccc1 | 45%
5 | Cc1c[nH]c2nc(C)n(-c3ccccc3)c(=N)c12 | 38%
6 | COc1ccc(Cc2ccc3c(C)cc(Cl)nc3c2)cc1 | 31.6%
7 | COC(=O)c1ccc(NCc2c(O)ccc(O)c2Br)cc1Cl | 90.2% (active)
8 | CC1=CC(=O)c2c(O)c3c(c(O)c2C1=O)C1C(O)C(C3=O)C23C(=O)c4c(O)c(C)cc(O)c4C(O)=C2C(=O)CC(O)C13 (stereo not drawn) | 91.3% (active)
9 | CC(C)(O)[C@H](CCO)O[Si](c1ccccc1)(c1ccccc1)C(C)(C)C | 97.5% (active)
10 | COC(=O)/C(C#N)=C(/SC)N(C)C | 38.6%
11 | N#CC(C(=O)CCCC(=O)Nc1ccc(Cl)cc1)c1ccccc1Cl (stereo not drawn) | 93.9% (active)
12 | FC(F)(F)c1cccc(Nc2ccc3cnc4ccccc4c3c2)c1 | 92.5% (active)
13 | CN1C(/C=C/c2ccc(O)c3ncccc23)CCC2CCCC(O)C21 (stereo not drawn) | 85.2% (active)
14 | N#CC1(C#N)C(C#N)(C#N)C12CCCC2 | 16.9%
15 | O=C1C(Cl)=C(Cl)C(=O)C2=C1CC(Cl)C(Cl)C2 (stereo not drawn) | 99% (active)
16 | N#CC(/C=C/c1ccccc1)(NO)Nc1cccc(Cl)c1 (stereo not drawn) | 98.8% (active)
17 | O=C(O)c1ccccc1C(c1ccccc1)c1ccccc1 | 74.3% (active)
18 | OCC1(c2ccccc2)OC1c1ccccc1 (stereo not drawn) | 69.5%
19 | COc1ccc(NS(=O)(=O)c2ccc(F)cc2)cc1 | 97.5% (active)
20 | CCn1c2nc(=O)n(C)c(=O)c-2[n+]([O-])c2cc(C)ccc21 | 25.1%

Row | SMILES | growth inhibition
21 | O=[N+]([O-])C(=C(Nc1ccccc1)Nc1ccccc1)C(Cl)=C(Cl)Cl | 90.7% (active)
22 | CCC/C(=N\NC(=S)N(C)C)c1ccccn1 | 99.4% (active)
23 | O=C(CSc1cc[o+]cc1)c1cccc([N+](=O)[O-])c1 | 78.5% (active)
24 | CC12CCC(c3sc(N)c(C#N)c31)C2(C)C (stereo not drawn) | 13.8%
25 | N#CC(C#N)=C(C1CC1)C1CC1 | 41.4%
26 | Cc1c(N=Nc2cccc(F)c2)c(-c2ccccc2)nn1C(N)=S | 99.1% (active)
27 | CN1COc2c(Cl)cc(Cl)cc2C1 | -4%
28 | O=C1CCCCO1 | 19.4%
29 | Nc1cc2c(cc1/C=C(\C(=O)O)c1ccccc1)OCO2 | -24.6%
30 | Cc1cc2c(cc1C)C(=O)OC2=O | 31.6%
31 | C(/Cc1ccc2c(c1)OCO2)=N\NC1=NCCCCN1 | 28.8%
32 | CCCCCCCCN(CCCCCCCC)CC(O)c1cc(-c2ccc(OC)cc2)nc2cc(Cl)ccc12 (stereo not drawn) | 84% (active)
33 | Cc1cc(C(=O)CBr)c(CN2C(=O)c3ccccc3C2=O)c(=O)n1C | 2%
34 | O=C(O)c1ccccc1-c1c2ccc(=O)c(Br)c-2oc2c(Br)c(O)ccc12 | 97.5% (active)
35 | O=C(Nc1cccc(NC(=O)c2cc(=O)c3ccccc3o2)n1)c1cc(=O)c2ccccc2o1 | 24.2%
36 | COC(=O)c1nc(=S)[nH]c(C(=O)OC)c1C(=O)c1ccc([N+](=O)[O-])cc1 | 31.1%
37 | COC1/C=C\C=C(/C)C(=O)Nc2cc3nc4cc(Br)ccc4oc-3c(c2=O)CC(C)CC(OC)C(O)C(C)/C=C(\C)C1OC(N)=O (stereo not drawn) | 83.2% (active)
38 | NC(=S)C(=S)N/C=C(/c1ccc(Cl)cc1)S(=O)(=O)Cc1ccc(Cl)cc1 | 94.8% (active)
39 | O=C(Cc1ccccc1)c1ccccc1C(=O)NNc1ccccc1 | -51.9%

Experiment: NCI Yeast Anticancer Drug Screen. Data for the bub3 strain (AID 167)
Details: S. cerevisiae bub3 mutant strain, at 5.0 µM (retest, dose inferred, filed as 0.5), active compounds read high
Summary of the method: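 Growth of a checkpoint-deficient yeast mutant is measured after compound exposure. Values represent inhibition relative to vehicle.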

Row | SMILES | growth inhibition
40 | Cc1cc(NCCCCCCCNc2cc(C)nc3cc(N)ccc23)c2ccc(N)cc2n1 | -12%
41 | C[C@]12CC[C@H]3[C@@H](CCC4=CC(=O)CC[C@@]43C)[C@@H]1CC[C@@H]2C(=O)C=O | 1%
42 | COc1cc2c[n+](C)c3c4cc(OC)c(OCc5ccccc5)cc4c(OCc4ccccc4)cc3c2cc1OC | 16%
43 | Nc1ncnc2c1c(-c1ccc(Cl)cc1)cn2-c1ccccc1 | 13%
44 | Cc1c[nH]c2nc(C)n(-c3ccccc3)c(=N)c12 | -3%
45 | COc1ccc(Cc2ccc3c(C)cc(Cl)nc3c2)cc1 | 10%
46 | COC(=O)c1ccc(NCc2c(O)ccc(O)c2Br)cc1Cl | 22%
47 | CC1=CC(=O)c2c(O)c3c(c(O)c2C1=O)C1C(O)C(C3=O)C23C(=O)c4c(O)c(C)cc(O)c4C(O)=C2C(=O)CC(O)C13 (stereo not drawn) | 12%
48 | CC(C)(O)[C@H](CCO)O[Si](c1ccccc1)(c1ccccc1)C(C)(C)C | 4%
49 | COC(=O)/C(C#N)=C(/SC)N(C)C | 0%
50 | N#CC(C(=O)CCCC(=O)Nc1ccc(Cl)cc1)c1ccccc1Cl (stereo not drawn) | 1%
51 | FC(F)(F)c1cccc(Nc2ccc3cnc4ccccc4c3c2)c1 | -2%
52 | CN1C(/C=C/c2ccc(O)c3ncccc23)CCC2CCCC(O)C21 (stereo not drawn) | 8%
53 | N#CC1(C#N)C(C#N)(C#N)C12CCCC2 | 4%
54 | O=C1C(Cl)=C(Cl)C(=O)C2=C1CC(Cl)C(Cl)C2 (stereo not drawn) | 96% (active)
55 | N#CC(/C=C/c1ccccc1)(NO)Nc1cccc(Cl)c1 (stereo not drawn) | 29%
56 | O=C(O)c1ccccc1C(c1ccccc1)c1ccccc1 | 25%
57 | OCC1(c2ccccc2)OC1c1ccccc1 (stereo not drawn) | -71%
58 | COc1ccc(NS(=O)(=O)c2ccc(F)cc2)cc1 | 6%
59 | CCn1c2nc(=O)n(C)c(=O)c-2[n+]([O-])c2cc(C)ccc21 | -1%

Row | SMILES | growth inhibition
60 | O=[N+]([O-])C(=C(Nc1ccccc1)Nc1ccccc1)C(Cl)=C(Cl)Cl | 94% (active)
61 | CCC/C(=N\NC(=S)N(C)C)c1ccccn1 | 85% (active)
62 | O=C(CSc1cc[o+]cc1)c1cccc([N+](=O)[O-])c1 | 4%
63 | CC12CCC(c3sc(N)c(C#N)c31)C2(C)C (stereo not drawn) | -15%
64 | N#CC(C#N)=C(C1CC1)C1CC1 | -59%
65 | Cc1c(N=Nc2cccc(F)c2)c(-c2ccccc2)nn1C(N)=S | 1%
66 | CN1COc2c(Cl)cc(Cl)cc2C1 | -4%
67 | O=C1CCCCO1 | -1%
68 | Nc1cc2c(cc1/C=C(\C(=O)O)c1ccccc1)OCO2 | -6%
69 | Cc1cc2c(cc1C)C(=O)OC2=O | -3%
70 | C(/Cc1ccc2c(c1)OCO2)=N\NC1=NCCCCN1 | -1%
71 | CCCCCCCCN(CCCCCCCC)CC(O)c1cc(-c2ccc(OC)cc2)nc2cc(Cl)ccc12 (stereo not drawn) | 12%
72 | Cc1cc(C(=O)CBr)c(CN2C(=O)c3ccccc3C2=O)c(=O)n1C | 18%
73 | O=C(O)c1ccccc1-c1c2ccc(=O)c(Br)c-2oc2c(Br)c(O)ccc12 | -1%
74 | O=C(Nc1cccc(NC(=O)c2cc(=O)c3ccccc3o2)n1)c1cc(=O)c2ccccc2o1 | 15%
75 | COC(=O)c1nc(=S)[nH]c(C(=O)OC)c1C(=O)c1ccc([N+](=O)[O-])cc1 | 5%
76 | COC1/C=C\C=C(/C)C(=O)Nc2cc3nc4cc(Br)ccc4oc-3c(c2=O)CC(C)CC(OC)C(O)C(C)/C=C(\C)C1OC(N)=O (stereo not drawn) | 79% (active)
77 | NC(=S)C(=S)N/C=C(/c1ccc(Cl)cc1)S(=O)(=O)Cc1ccc(Cl)cc1 | 21%
78 | O=C(Cc1ccccc1)c1ccccc1C(=O)NNc1ccccc1 | 43%
